In the library only some 2.8% were active in any assay of this set; here they are far more common.
MsrA inhibitor = bovine MsrA enzyme inhibitors, primary screen, biochemical, absorbance, HTS | inhibition, % at 15.5 µM | purified bovine MsrA, absorbance read-out | actives 0.75% (n = 360,000); in the data active = inhibition above about 4.5%;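 note: 0% = vehicle wells with enzyme and 100% = reference inhibitor wells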
MsrA act = bovine MsrA enzyme activators, primary screen, biochemical, absorbance, HTS. Methionine sulfoxide reductase A (Bos taurus). purified bovine MsrA, absorbance read-out. activation, % at 10.6 µM. actives 0.3% (n = 360,000). AID 602163, 2012; in the data active = activation above about 7.5%;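 note: 0% = vehicle and 100% = reference activator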
rCAG binder = binders of r(CAG) RNA repeats, primary screen, biochemical, fluorescence; r(CAG) RNA repeat, TO-PRO-1 dye displacement fluorescence; inhibition, % at 3 µM; actives 1.3% (n = 370,000); AID 651821, 2012;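 active = inhibition above the plate cutoff, the mean of all test compounds on that plate plus 3 SD, cut at about 35% in these data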;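 note: 0% = DMSO alone and 100% = 100 µM mitoxantrone as full dye displacement; higher means more dye released from RNA so lower well fluorescence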
HGIII-sPLA2 inh = human group III sPLA2 inhibitors, primary screen, biochemical, QFRET, BODIPY PC-A2 liposome substrate; Group 3 secretory phospholipase A2 (Homo sapiens), Q9NZ20; QFRET BODIPY PC-A2 liposome hydrolysis, fluorescence; inhibition, % at 12.2 µM; actives 0.56% (n = 370,000); AID 743126, 2013;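 active = inhibition above mean plus 3 SD of compounds lying within the high and low control bounds, cut at about 19% in these data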;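 note: 0% = median of test compound wells and 100% = no enzyme DMSO wells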
Target sequence (Q9NZ20 whole entry, looked up): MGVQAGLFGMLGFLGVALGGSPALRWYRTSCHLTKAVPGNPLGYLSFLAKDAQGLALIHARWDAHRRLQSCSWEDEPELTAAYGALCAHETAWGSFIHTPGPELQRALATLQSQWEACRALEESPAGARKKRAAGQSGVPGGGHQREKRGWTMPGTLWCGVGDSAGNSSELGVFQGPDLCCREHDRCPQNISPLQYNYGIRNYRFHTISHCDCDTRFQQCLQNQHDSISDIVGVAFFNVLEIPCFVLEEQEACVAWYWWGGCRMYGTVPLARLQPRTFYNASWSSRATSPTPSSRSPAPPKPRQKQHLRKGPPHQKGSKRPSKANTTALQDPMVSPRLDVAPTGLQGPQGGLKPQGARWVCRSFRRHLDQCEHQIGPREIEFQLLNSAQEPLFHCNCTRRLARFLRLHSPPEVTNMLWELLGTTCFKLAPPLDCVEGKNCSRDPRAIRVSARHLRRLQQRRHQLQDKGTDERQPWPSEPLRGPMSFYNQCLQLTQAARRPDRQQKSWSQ
rCAG bind conf = small molecules binding CAG repeat RNA – biochemical, fluorescence, confirmation; inhibition, % at 3 µM; actives 70% (n = 4,300); shares compounds with rCAG binder; r(CAG) RNA repeat, TO-PRO-1 dye displacement fluorescence;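 active = inhibition above a per-plate cutoff, the mean inhibition of sample wells plus 3 SD, cut at about 35% in these data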;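 note: loss of TO-PRO-1 fluorescence as compound displaces dye from 1x1 AA loop RNA; 0% = DMSO only wells and 100% = 100 µM mitoxantrone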
dCAG dye counter = displacement of TO-PRO-1 from CAG DNA duplex, counter-screen for rCAG RNA repeat binder project, biochemical, fluorescence, TO-PRO-1 dye, d(CAG) DNA oligo; actives 94% (n = 4,300); d(CAG) DNA oligo TO-PRO-1 dye displacement; inhibition, % at 3 µM; shares compounds with rCAG binder;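 active = inhibition above its plate's cutoff, the mean test-well inhibition plus 3 SD, cut at about 4.8% in these data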;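 note: 0% = DNA dye mix with DMSO and 100% = 100 µM mitoxantrone; hits displace the dye from DNA and so lower well fluorescence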
dCAG dye DR = inhibitors of DNA CAG/GTC TO-PRO-1 complex, dose response, counter-screen for rCAG RNA repeat binder project, biochemical, fluorescence, TO-PRO-1 dye; shares compounds with rCAG binder; DNA CAG/GTC duplex TO-PRO-1 dye displacement fluorescence; IC50, µM; actives 20% (n = 250); in the data active = IC50 below about 10 µM
* marks the source's active call; other numbers are inactive results; i = inactive; / = no result given.

SMILES | MsrA inhibitor | MsrA act | rCAG binder | HGIII-sPLA2 inh | rCAG bind conf | dCAG dye counter | others
COc1nccnc1NS(=O)(=O)c1ccc(N=Cc2c(C)[nH]n(-c3ccccc3)c2=O)cc1 | 3.3 | -1.6 | 9.7 | 15.4 | / | /
COc1cc([C@@H]2CC=C(C(=O)O)[C@H](c3cccc(Cl)c3)N2S(=O)(=O)c2ccc(C)cc2)cc(OC)c1OC | 1.4 | -2.3 | 44.7* | -5.8 | 44.7* | 10.3*
COc1cc(C2Nc3cccc4cccc(c34)N2)ccc1O | 3.9 | -7.8 | 52.8* | -2.1 | 48.2* | 25.6*
Cc1ccc(-c2cn(CCN)c(-c3ccncc3)n2)cc1 | -0.3 | -5.0 | 1.3 | 3.6 | / | /
N/C(=N\C(=S)Nc1ccccc1)c1ccccc1 | -0.4 | 0.4 | -1.5 | 1.9 | / | /
O=C(O)c1cccc(NC(=S)NC(NC(=O)c2cccc([N+](=O)[O-])c2)C(Cl)(Cl)Cl)c1 (configuration not stated) | 1.8 | -5.5 | 52.9* | -36.0 | 30.2 | 8.7*
O=C(COC(=O)c1ccco1)Nc1ccc2[nH]c(=O)[nH]c2c1 | 1.3 | -5.7 | 3.9 | 3.3 | / | /
CCOC(=O)c1c(-c2ccccc2Cl)csc1NC(=O)CSc1nc(C)cc(=O)[nH]1 | 0.3 | -8.5 | 37.9* | -33.9 | 45.0* | 14.7*
COc1ccc(C(=O)/C=C/Nc2ccc(S(=O)(=O)Nc3onc(C)c3C)cc2)cc1 | 2.1 | 0.1 | 46.5* | -12.6 | 48.8* | 18.4*
Cc1ccc2nc(C3CCCCC3)c(Cc3ccccc3)n2c1 | 0.2 | -2.4 | -1.6 | 3.1 | / | /
O=C(CC1SC(=O)N(c2ccccc2)C1=O)Nc1ccc(Cl)cc1 (configuration not stated) | -1.8 | -5.7 | 43.3* | -10.9 | 7.6 | 6.6*
COc1ccc(/C(N)=N/OC(=O)Cc2cccs2)cc1 | -1.7 | -10.7 | 46.7* | -3.1 | 0.5 | 0.4
COc1ccccc1C(=O)NNC(=O)CN1C(=O)c2ccccc2C1=O | 1.0 | -5.5 | -3.4 | -2.6 | / | /
CCC1CCCCN1S(=O)(=O)c1ccc(NC(=O)CSc2ncccc2C(=O)O)cc1 (configuration not stated) | 1.0 | -8.3 | 38.5* | -1.0 | 33.7 | 10.8*
CC1(C(=O)NS(=O)(=O)c2ccc(Cl)cc2)CCN1C(=O)C1(c2ccccc2)CCCC1 (configuration not stated) | 0.6 | -0.2 | 49.9* | -1.3 | 40.1* | 11.8*
Cc1ccc(NC(=S)NNC(=O)c2cccc([N+](=O)[O-])c2)cc1Cl | 0.6 | -0.2 | 73.3* | 17.6 | 70.3* | 24.1*
CCN(CC)c1nc(Nc2ccc(Cl)cc2)nc(OCC#N)n1 | -0.7 | -1.5 | 51.1* | -3.4 | 5.7 | 3.8
O=C(Cc1cccc2ccccc12)Nc1cc(Cl)ccc1C(=O)O | 0.1 | -7.0 | 45.8* | -36.5 | 35.5* | 8.1*
Cc1ccc(S(=O)(=O)NN=C2CC(C)(C)OC2(C)C)cc1 | -0.7 | 2.3 | 1.5 | 2.6 | / | /
CC1(C)Cc2c(cnn2-c2ccc(F)cc2)C(NC(=O)C(C)(C)O)C1 (configuration not stated) | -0.1 | -4.0 | -2.2 | 0.5 | / | /
COc1ccc([C@@H]2CC=C(C(=O)O)[C@H](c3ccc(C(C)(C)C)cc3)N2S(=O)(=O)c2ccc(C)cc2)cc1OC | -0.7 | -2.4 | 67.3* | -18.8 | 65.8* | 28.4*
CN1OC(COC(=O)c2ccccc2)CC1c1ccccc1 (configuration not stated) | -2.0 | -3.4 | -3.2 | -0.5 | / | /
Fc1ccc2nc(Nc3nc4cc5c(cc4s3)OCO5)sc2c1 | 2.8 | -1.0 | 6.3 | 8.3 | / | /
Cc1cc(-c2ccccc2)nc2oc3c(c12)NC(=O)CN(c1ccccc1)C3=O | 1.1 | -2.8 | -0.1 | -0.1 | / | /
Cc1ccc(-c2nc3ccc(C)cn3c2Cc2cccc(Cl)c2)cc1 | 0.1 | -1.7 | 6.1 | -6.5 | / | /
SMILES | MsrA inhibitor | MsrA act | rCAG binder | HGIII-sPLA2 inh | rCAG bind conf | dCAG dye counter | others
CC(=O)c1sc(NS(=O)(=O)c2ccc(C)cc2)nc1-c1ccccc1 | 2.1 | -4.3 | 42.3* | -31.4 | 34.1 | 7.5*
S=c1[nH]nc(-c2cc(-c3ccccc3)n[nH]2)n1/N=C/c1ccccc1 | -0.6 | -2.0 | 27.6 | 14.1 | / | /
CCCC(C(=O)O)n1c(O)c(C=C2N=c3ccccc3=N2)sc1=S (configuration not stated) | 0.8 | -8.2 | 57.8* | -3.5 | 54.3* | 17.3*
COc1ccc(/C=N/Nc2cc(C)nc(N)n2)cc1 | 4.2 | -1.2 | 0.6 | 7.1 | / | /
COc1ccccc1/C=C1\SC(=S)N(NS(=O)(=O)c2ccccc2)C1=O | 2.1 | -4.7 | 69.0* | -13.0 | 69.1* | 22.3*
CCOC(=O)C1CCCN(C(=O)C2(c3ccc(Cl)cc3)CCCC2)CC1 (configuration not stated) | 0.0 | 0.1 | -2.0 | -5.9 | / | /
O=C1NC(=S)S/C1=C\C=C\c1ccc([N+](=O)[O-])o1 | 3.0 | -8.0 | 67.1* | -10.7 | 70.0* | 35.6*
O=C(N/N=C/C=C/c1cccc([N+](=O)[O-])c1)c1ccncc1 | -2.1 | -2.6 | -0.9 | 2.8 | / | /
Nc1c2ccccc2nc2ccccc12 | -0.1 | -3.3 | 6.5 | -0.6 | / | /
CC(C)=CCc1cc(-c2oc3cc(O)cc(O)c3c(=O)c2O)ccc1O | 0.4 | -12.2 | 44.5* | -3.8 | 51.6* | 24.7*
O=C(O)c1cccc(N2C(=O)c3ccc(Oc4ccc(Cl)cc4)cc3C2=O)c1 | -1.3 | -3.1 | 43.6* | -7.4 | 42.1* | 9.9*
COc1cccc(NC(=O)Cn2c(=O)c3c(ncn3Cc3ccccc3)n(Cc3ccccc3)c2=O)c1 | 0.2 | -6.6 | 10.2 | -15.5 | / | /
COc1cc2nc(SCC(=O)NCc3ccco3)n(Cc3ccc(Cl)cc3)c(=O)c2cc1OC | 0.1 | -3.5 | 5.0 | -5.2 | / | /
Clc1cccc(Cc2c(-c3cccc(Br)c3)nc3ccc(Br)cn23)c1 | -0.6 | -2.3 | 52.4* | -23.9 | 39.1* | 9.1*

Bioassay records deposited in PubChem by The Scripps Research Institute Molecular Screening Center.
